# Data: PubChem BioAssay (NCI)
# Values joined by “and” are separate entries in the source; they are usually repeats but may differ in a detail not shown here. Equal entries are not always repeated. This is part of a sample that, as a whole, favours compounds with a hit. Of some 83,000 tested, about 20% had one in any assay.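 How to read the values: 0–100, growth inhibition (40 = 60% inhibited); 0, no net growth; -100 to 0, cell death (-40 = 40% of starting cells died; -100 = all dead).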 Active and inactive are the calls of the source. How the source made its calls: active means growth percent below 10; inactive means the rest.
# What was measured:
# Experiment in all cases: NCI-60 one-dose screen, 48 h (100 = growth as untreated, 0 = no growth, -100 = all killed)
# Conditions in all cases: 10 µM unless noted
# HCT-15 colon = tested on: HCT-15 colon
# HT29 colon = tested on: HT29 colon
# SNB-19 CNS = tested on: SNB-19 CNS
# U251 CNS = tested on: U251 CNS
# PC-3 prostate = tested on: PC-3 prostate
# SK-MEL-5 melanoma = tested on: SK-MEL-5 melanoma
# UACC-62 melanoma = tested on: UACC-62 melanoma
# LOX IMVI melanoma = tested on: LOX IMVI melanoma
# SK-MEL-28 melanoma = tested on: SK-MEL-28 melanoma
Structure (SMILES),growth (HCT-15 colon),growth (HT29 colon),growth (SNB-19 CNS),growth (U251 CNS),growth (PC-3 prostate),growth (SK-MEL-5 melanoma),growth (UACC-62 melanoma),growth (LOX IMVI melanoma),growth (SK-MEL-28 melanoma)
CNC(=O)c1ccc(C)c(-n2c(C)cc(OCc3ccc(F)cc3F)c(Br)c2=O)c1,91% (inactive) and 97.1% (inactive),56.4% (inactive) and 76.5% (inactive),75.8% (inactive) and 91.1% (inactive),80.1% (inactive) and 78.6% (inactive),74.8% (inactive) and 66.5% (inactive),56.4% (inactive) and 87.9% (inactive),56.5% (inactive) and 73.4% (inactive),83.2% (inactive) and 93.6% (inactive),104% (inactive) and 97.9% (inactive)
COc1ccc2cc1Oc1ccc(cc1)C[C@@H]1c3cc(c(OC)cc3CCN1C)Oc1c(OC)c(OC)cc3c1[C@H](C2)N(C)CC3,,,,,,,20.3% [100 µM] (inactive) and -83.9% [100 µM] (active),,
COc1cc(C(=O)c2ccc3c(c2)OCO3)cc(OC)c1OC,15.6% (inactive) and 27.4% (inactive),5.54% (active) and -1.28% (active),35.9% (inactive) and 43.1% (inactive),24.1% (inactive) and 16.2% (inactive),29.3% (inactive),18.3% (inactive) and 8.01% (active),,24% (inactive) and 44% (inactive),46.7% (inactive) and 43.2% (inactive)
CC1(C)[C@@H](OC(=O)CCC(=O)O)CC[C@]2(C)[C@H]3C(=O)C=C4[C@@H]5C[C@@](C)(C(=O)O)CC[C@]5(C)CC[C@@]4(C)[C@]3(C)CC[C@@H]12,101% (inactive) and -39.6% (active),103% (inactive) and -8.67% (active),102% (inactive) and -3.23% (active),110% (inactive) and -91.2% (active),103% (inactive) and -28.4% (active),105% (inactive) and -82.7% (active),106% (inactive) and -80% (active),104% (inactive) and -50.8% (active),105% (inactive) and -66% (active)
Cc1nnc(NC/C=C/c2ccccc2)s1,98.3% (inactive) and 104% (inactive),107% (inactive) and 116% (inactive),108% (inactive) and 113% (inactive),97.8% (inactive),94% (inactive) and 99.5% (inactive),101% (inactive) and 102% (inactive),104% (inactive),96.1% (inactive) and 97.5% (inactive),104% (inactive) and 103% (inactive)
CC1=C2NCN(C)N=C2C(C#N)(C#N)C1(C#N)C#N,,,,,,,-78.8% [100 µM] (active) and -94.8% [100 µM] (active),,
CN1CCN(C2CCN(C(=O)Nc3cc(Oc4ccc(NC(=O)C5(C(=O)Nc6ccc(F)cc6)CC5)c(F)c4)ccn3)CC2)CC1,-14.8% (active) and 93.5% (inactive),-60.3% (active) and 46.5% (inactive),3.95% (active) and 115% (inactive),-86.3% (active) and 98.1% (inactive),-12.3% (active) and 86.1% (inactive),-98% (active) and 80.1% (inactive),-78% (active) and 70.7% (inactive),-88.3% (active) and 93.1% (inactive),-91.6% (active) and 94.3% (inactive)
CCCCCCSC[C@H](OC(C)=O)[C@@H](OC(C)=O)[C@@H](OC(C)=O)[C@@H](COC(C)=O)OC(C)=O,,,,,,,51.3% [100 µM] (inactive) and 71.8% [100 µM] (inactive),,
CC(/C=N/N1C(=O)c2ccccc2C1=O)c1ccccc1 (stereo not given),98.2% (inactive),108% (inactive),95.9% (inactive),99.5% (inactive),102% (inactive),99.4% (inactive),,98.3% (inactive),
CC(C)=CCc1c(OC(=O)c2c(C)cc(O)cc2O)cc(CO)c(CO)c1O,,,,,,,-76.6% [100 µM] (active) and -100% [100 µM] (active),,
CC(O)Cn1cnc2c1c(=O)n(C)c(=O)n2C (stereo not given),96.4% (inactive),109% (inactive),104% (inactive),81.8% (inactive),,101% (inactive),100% (inactive),87.1% (inactive),103% (inactive)
Cc1ccc(/C=N/Nc2ccccn2)s1,,,,,,,74.5% [100 µM] (inactive) and 87.7% [100 µM] (inactive),,
Nc1ccn(C2OC(CO)C(O)C2O)c(=O)n1 (stereo not given),,,,,,,,,58.1% (inactive) and 105% (inactive) and 110% (inactive)
